The list is not random: actives were taken first. Their share in the collection is about 5.6%.
RORg inh: qHTS for inhibitors of ROR gamma transcriptional activity; Drosophila S2 Gal4-RORgamma UAS-luciferase reporter, 20 h; Nuclear receptor ROR-gamma (Mus musculus), P51450; 5.4% of 310,000 active; AID 2551, 2010; Potency, µM (highest dose often 53.6 µM), actives largely listed as inhibitors; further: nearly all actives have a fitted effect of over 60% in size
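Stably transfected Drosophila Schneider cells are the test system, with ROR gamma fused to Gal4 and luciferase under UAS control; luminescence is read after 20 hr of 700 uM copper sulfate induction at ambient temperature.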
PKM2 activator: qHTS Assay for Activators of Human Muscle isoform 2 Pyruvate Kinase | Potency, µM (doses to about 57.5 µM), usual class: activators | 0.34% of 260,000 active | Pyruvate kinase PKM (Homo sapiens), P14618 | purified PKM2, Kinase-Glo ATP luminescence, activation; response scale: 0% is enzyme alone, no compound; further: nearly all actives have a fitted effect of over 55% in size
Target sequence (P14618 whole entry, looked up, canonical isoform): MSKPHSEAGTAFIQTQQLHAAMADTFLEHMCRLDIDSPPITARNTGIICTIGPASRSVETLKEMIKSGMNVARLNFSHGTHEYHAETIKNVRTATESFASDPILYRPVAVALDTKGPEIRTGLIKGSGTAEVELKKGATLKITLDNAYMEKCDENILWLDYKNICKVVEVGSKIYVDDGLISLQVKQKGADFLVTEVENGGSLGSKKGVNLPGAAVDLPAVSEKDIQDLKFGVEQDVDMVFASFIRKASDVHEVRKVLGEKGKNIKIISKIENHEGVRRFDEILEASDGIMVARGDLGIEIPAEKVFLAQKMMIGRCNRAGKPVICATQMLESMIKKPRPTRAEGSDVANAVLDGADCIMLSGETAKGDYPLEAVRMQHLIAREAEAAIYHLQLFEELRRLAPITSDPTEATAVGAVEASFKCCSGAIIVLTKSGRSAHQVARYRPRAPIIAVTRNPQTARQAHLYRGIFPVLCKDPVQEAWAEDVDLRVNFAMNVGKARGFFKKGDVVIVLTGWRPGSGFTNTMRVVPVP
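ATP formation by purified human PK-M2, quantified via coupled luciferase luminescence after 1 h at room temperature with 0.1 mM ADP and 0.5 mM PEP final.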
VP16 counter: VP16 counterscreen qHTS for inhibitors of ROR gamma transcriptional activity; Drosophila S2 Gal4-VP16 UAS-luciferase, luminescence, 20 h; Potency, µM (series often up to 53.6 µM), actives largely listed as inhibitors; 3.5% of 310,000 active; AID 2546, 2010;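 further: Gal4-VP16 expression switched on by copper sulfate through the metallothionein promoter; nearly all actives have a fitted effect of over 50% in size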
CtBP-E1A blk: qHTS Assay for Inhibitors of the CtBP/E1A Interaction; AlphaScreen GST-E1A/His-CtBP binding, 1536-well; active compounds read low; activity change, % (concentration not given with the values); 0.49% of 340,000 active; CtBP / adenovirus E1A interaction (AlphaScreen); in the data active means activity change below about -65%; inconclusive means mostly about -30% to -63%
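GST-E1A and His-tagged CtBP (125 nM each as 5X stock) were preincubated with pin-transferred compound for 2 h at 37 °C in the dark, then glutathione donor and nickel acceptor beads were added for 1 h before AlphaScreen reading.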
Six1-Eya2 inh: qHTS Assay for Inhibitors of the Six1/Eya2 Interaction; AID 651725, 2012; AlphaScreen GST-Six1/His-Eya2 binding, biochemical; active compounds read low; 0.56% of 360,000 active; Homeobox protein SIX1 (Homo sapiens) + Protein phosphatase EYA2 (Homo sapiens), …; activity change, % (concentration not given with the values); in the data active means activity change below about -65%; inconclusive means mostly about -30% to -63%
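Compounds are tested against tagged Six1 and Eya2 proteins bridged by glutathione donor and nickel acceptor beads; after a one-hour incubation at 37 °C without light, AlphaScreen emission is recorded.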
Each line names hits and unclear results; the compound was inactive in the other large screens. Unless noted, the call rests on the fitted dose curve; in most records, active means well fitted curve in the direction sought with a large enough effect; inconclusive means small, poorly fitted or top-dose-only effect, or another doubt; inactive means no such curve, though single readings can be large; an effect the other way counts as inactive or inconclusive.

Cc1cc(-c2ccccc2)nc(N/N=C/c2ccccc2)n1	RORg inh 14µM, VP16 counter inconclusive
CCOc1cc(S(=O)(=O)NCc2ccncc2)ccc1Cl	RORg inh 2µM, VP16 counter 1.1µM
Cn1c(/C=C/c2ccc([N+](=O)[O-])o2)nc2ccccc2c1=O	RORg inh 6.3µM, VP16 counter 6.3µM
Cc1cccc2nc(CSc3nc4ccccc4[nH]3)cn12	none
O=C(CNc1cccc2ccccc12)N/N=C/c1ccc([N+](=O)[O-])o1	RORg inh 11µM, VP16 counter inconclusive
CCn1c(C)nc2cc(C(=O)N/N=C(\C)c3ccccc3O)ccc21	RORg inh 0.63µM, VP16 counter 0.63µM
Nc1ncn([C@H]2O[C@@H](CO)[C@@H](O)[C@@H]2O)c(=O)n1	none (no result: PKM2 activator, CtBP-E1A blk, Six1-Eya2 inh)
CCOC(=O)c1ccc(NCc2ccc3c(c2)OCO3)cc1	none
COc1ccc(NS(=O)(=O)c2cc([N+](=O)[O-])ccc2N/N=C/c2c(C)[nH]c3ccccc23)cc1	none (no result: RORg inh, PKM2 activator, VP16 counter)
CCN(CC)C(=O)c1ccc(S(=O)(=O)c2ccccc2)cc1	none
Cc1ccsc1-c1n[nH]c(=S)n1C1CCCCC1	RORg inh 3.55µM, VP16 counter inconclusive
COc1ccc(N2CC(C(=O)Nc3ccc([N+](=O)[O-])cc3Br)CC2=O)cc1 (stereo unspecified)	none
CCOc1cccc(-c2c(C(=O)N/N=C/c3ccncc3)nnn2-c2nonc2N)c1	none (no result: PKM2 activator)
Cc1ccccc1OCc1n[nH]c(=S)n1Cc1ccccc1	RORg inh 3.5µM, VP16 counter inconclusive
CCN(CC(=O)Nc1c(F)cccc1F)C(=O)C1CCN(C(=O)Nc2ccccc2)CC1	none (no result: RORg inh, PKM2 activator, VP16 counter)
Cc1cc(F)ccc1NC(=S)NC1CCCC1	RORg inh 6.3µM, VP16 counter 10µM
CCOCCn1c(CN2CCN(c3ccc(F)cc3)CC2)nc2c1c(=O)n(C)c(=O)n2C	VP16 counter inconclusive
COc1ccc(-c2n[nH]c(=S)n2C2CCCCC2)cc1	RORg inh 3.16µM, VP16 counter 7.08µM
CC1CCN(C(=S)Nc2ccc(SC(F)F)cc2)CC1	RORg inh 7.9µM, VP16 counter 11µM
CCOC(=O)c1c(NC(=O)C2=C(C)NC(=S)NC2c2ccc(F)cc2F)sc(C)c1C (stereo unspecified)	RORg inh 2.8µM, VP16 counter 6.3µM
O=C(Nc1nnc(SCC(=O)N2CCCc3ccccc32)s1)c1ccccc1	RORg inh 6.3µM, VP16 counter inconclusive
Cc1cc(C)c2cc(CN(Cc3ccco3)C(=S)NCC3CCCO3)c(=O)[nH]c2c1 (stereo unspecified)	none
CCOC(=O)C1CCN(S(=O)(=O)c2ccc(Cl)s2)CC1	none
CC1(C(=O)NC(=S)NNC(=O)c2ccncc2)CCCCC1	RORg inh 5µM, VP16 counter 13µM
CC(C)(C)c1ccccc1NC(=O)NC1CCN(Cc2c(F)cccc2Cl)CC1	none
O=C(Nc1ccc2nc3n(c(=O)c2c1)CCCCC3)c1c(F)ccc([N+](=O)[O-])c1F	VP16 counter 7.94µM (no result: PKM2 activator)
O=C(CSc1nnc(SCc2ccccc2)s1)N/N=C/c1ccc(C(=O)O)cc1	none
COc1ccc(N2CC(NC(=O)NCC(C)C)CC2=O)cc1 (stereo unspecified)	none
Cc1cccc(OCC(=O)NCCCNC(=O)c2cnccn2)c1	none (no result: PKM2 activator)
CC1CCN(c2ccccc2NC(=S)NC(=O)C(C)(C)C)CC1	RORg inh 1.6µM, VP16 counter inconclusive
Cc1cccc(NC(=S)NCCC(c2ccccc2)c2ccccc2)c1	RORg inh 4µM, VP16 counter 7.1µM
CCOc1ccccc1N1CCN(Cc2cccc(OC)c2O)CC1	none
CC(=O)NS(=O)(=O)c1ccc(NC(=O)C(C)NS(=O)(=O)/C=C/c2ccccc2)cc1 (stereo unspecified)	none (no result: RORg inh, PKM2 activator, VP16 counter, CtBP-E1A blk)
CC(C)N(Cc1ccccc1)C(=O)COC(=O)/C=C/c1cnc2ccccc2n1	CtBP-E1A blk -86.8
Cc1ccc(OCc2n[nH]c(=S)n2Cc2ccccc2)cc1	RORg inh 0.89µM, VP16 counter 6.3µM
N/C(=N\N=C\c1ccc(O)c(O)c1)c1nonc1N	RORg inh 10µM, VP16 counter inconclusive
CC1=NN(c2ccccc2)C(=O)C1N=Nc1ccccc1 (stereo unspecified)	RORg inh inconclusive
Cc1nnc(C)n1/N=C/c1ccc(-c2ccccc2Cl)o1	none
O=C1N/C(=N\N=C\c2ccc3ncccc3c2)SC1Cc1ccc(SC(F)F)cc1 (stereo unspecified)	VP16 counter inconclusive
Cc1ccc(/C=C/C(=O)NC2CCCCCCC2)o1	VP16 counter 13µM
O=C(Nc1ccccc1)Nc1cc(OCC(F)(F)F)cc(OCC(F)(F)F)c1	RORg inh inconclusive, VP16 counter 16µM
O=C(NC1CCCCC1)N(Cc1nc2ccccc2c(=O)[nH]1)C1CCCCC1	none
C(=N\NC1=NCCN1)/c1ccncc1	none (no result: CtBP-E1A blk)
COc1ccc(/C=C/c2nc3cc(-c4ccccc4)ccc3o2)cc1O	RORg inh 31.6µM, VP16 counter inconclusive
NC(=S)N1CCCc2ccccc21	RORg inh 6.31µM, VP16 counter inconclusive
C=CCC(CC=C)(NC(=O)c1ccccc1)c1ccccc1	VP16 counter 17.8µM
Cc1nnc(SCC(=O)Nc2sccc2C(N)=O)n1Cc1ccccc1	RORg inh 4.5µM
COc1ccc(C2=NN(C(=O)CSc3nc4ccccc4s3)C(c3ccc(OC)cc3)C2)cc1 (stereo unspecified)	RORg inh inconclusive, VP16 counter 7.08µM
COc1ccc(CN2CCN(C(=O)CCC(=O)Nc3nnc(C4CCCCC4)s3)CC2)cc1F	none (no result: PKM2 activator)
O=S1(=O)N[C@H](Cc2ccccc2)COc2cc(N3CC[C@H](O)C3)ccc21	none (no result: RORg inh, PKM2 activator, VP16 counter)
O=C(Nc1ccc2c(c1)OCO2)C1CCN(C(=O)c2ccc(Br)cc2)CC1	none
CCOc1ccc(/C(O)=C2\C(=O)C(=O)N(c3ccccn3)C2c2ccccc2F)c(C)c1 (stereo unspecified)	none (no result: RORg inh, PKM2 activator, VP16 counter)
Cc1cc(C)c2sc(N(CCN(C)C)C(=O)CCS(=O)(=O)c3ccccc3)nc2c1	RORg inh inconclusive, VP16 counter inconclusive
COC(=O)Cn1c(CN2CCc3ccccc3C2)nc2c1c(=O)n(C)c(=O)n2C	VP16 counter 5.6µM
CCCCC1=CC2=C(OC(C)=O)C(=O)C(C)(OC(=O)c3ccc(Cl)nc3)C(=O)C2=CO1 (stereo unspecified)	none (no result: PKM2 activator, CtBP-E1A blk, Six1-Eya2 inh)
O=C(Nc1nnc(C2=COCCO2)o1)c1ccc(Br)cc1	RORg inh 0.794µM, VP16 counter 0.501µM (no result: CtBP-E1A blk, Six1-Eya2 inh)
CS(=O)(=O)c1ccc(C(=O)OCc2nnc(-c3ccc(Cl)cc3)o2)cc1[N+](=O)[O-]	RORg inh 10µM
COc1ccc(CNC(=O)COC(=O)[C@@H]2CCCN2C(=O)c2cccs2)cc1	none (no result: RORg inh, PKM2 activator, VP16 counter)

High-throughput results as filed in PubChem BioAssay.
